In the library only some 2.4% were active in any assay of this set; here they are far more common.
ANO1 block – inhibitors of mouse TMEM16A calcium-activated chloride channel; Q8BHY3; HEK293 TMEM16A/YFP iodide influx fluorescence, ionomycin; normalized B-score (activity score, 25-100; higher = stronger inhibition) at 10 µM; hit rate 1.2% among 310,000;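 active means ratio plate-corrected score three or more library SD toward inhibition, starting fluorescence score within five deviations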;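 further: score derived from kinetic fluorescence span divided by baseline fluorescence per well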
Target sequence (Q8BHY3 whole entry, looked up): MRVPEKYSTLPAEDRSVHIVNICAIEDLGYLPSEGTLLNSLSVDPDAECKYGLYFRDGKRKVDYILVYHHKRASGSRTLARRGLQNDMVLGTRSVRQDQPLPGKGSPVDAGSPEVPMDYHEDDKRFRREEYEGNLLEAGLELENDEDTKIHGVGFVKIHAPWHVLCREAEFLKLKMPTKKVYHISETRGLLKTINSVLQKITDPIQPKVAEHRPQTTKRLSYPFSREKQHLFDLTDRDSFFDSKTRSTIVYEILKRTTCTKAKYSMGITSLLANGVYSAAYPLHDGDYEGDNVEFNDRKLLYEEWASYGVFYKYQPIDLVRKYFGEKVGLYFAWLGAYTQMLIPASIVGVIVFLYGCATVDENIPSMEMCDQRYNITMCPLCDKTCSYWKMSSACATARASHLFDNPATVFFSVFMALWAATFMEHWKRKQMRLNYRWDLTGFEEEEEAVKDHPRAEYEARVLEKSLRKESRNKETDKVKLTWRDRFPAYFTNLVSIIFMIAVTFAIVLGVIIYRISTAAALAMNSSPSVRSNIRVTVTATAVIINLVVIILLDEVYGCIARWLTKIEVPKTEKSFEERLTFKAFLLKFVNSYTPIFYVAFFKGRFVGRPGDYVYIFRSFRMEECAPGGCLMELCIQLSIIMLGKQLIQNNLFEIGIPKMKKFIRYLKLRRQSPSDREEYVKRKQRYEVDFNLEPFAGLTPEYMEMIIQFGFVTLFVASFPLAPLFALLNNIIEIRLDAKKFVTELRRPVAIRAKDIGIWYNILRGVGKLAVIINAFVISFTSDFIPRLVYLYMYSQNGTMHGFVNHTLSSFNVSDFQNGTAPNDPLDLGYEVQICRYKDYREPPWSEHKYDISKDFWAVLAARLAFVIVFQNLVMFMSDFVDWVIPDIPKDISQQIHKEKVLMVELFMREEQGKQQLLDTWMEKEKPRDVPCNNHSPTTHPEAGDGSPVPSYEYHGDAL
ANO1 activ – activates or potentiates the mouse TMEM16A chloride channel; AID 623877; B-score at 10 µM; hit rate 0.3% among 340,000; Q8BHY3; HEK293 TMEM16A/YFP-H148Q/I152L, iodide quench fluorescence; hits give low values;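 active means fluorescence-ratio B-score plate-corrected deviation score at least 3 library SD below zero, with starting fluorescence score within 5 deviations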;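 further: channel opened by trigger with iodide after compound preincubation; score built on the fluorescence ratio of max minus min over baseline; more negative score means more quench and so TMEM16A activation or potentiation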
CHT block – inhibitors of human choline transporter CHT | B-score at 10 µM | Q9GZV3 | hit rate 0.86% among 310,000 | CHT-expressing cells, membrane potential dye, choline response; hits give low values;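 active means B-score over 3 SD under the library average, and starting fluorescence ratio not unusually high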;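 further: choline stimulus applied at its EC90 after an EC20 pre-addition; B-score computed on integrated fluorescence ratio after choline addition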
CHT PAM – allosteric activators of human choline transporter CHT; Q9GZV3; AID 488977; hit rate 0.49% among 310,000; B-score at 10 µM; CHT-expressing cells, membrane potential dye, choline EC20; hits give high values; LV-AA mutant CHT in HEK293 cells;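 active means initial fluorescence not abnormally high and integrated response B-score, plate-corrected, over 3 SD above library mean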
Hits are given with their value; – = inactive; · = no result shown; ! = not confirmed by another sample.

SMILES	ANO1 block	ANO1 activ	CHT block	CHT PAM
Cc1ccc(S(=O)(=O)N2[C@@H](c3ccc(Cl)cc3)C(C(=O)O)=CC[C@H]2c2cccc(Cl)c2)cc1	100	–	–	–
CSc1sc(-c2n[nH]c(=S)n2C)c2c1C=CCC2	–	–	–	–
CCOC(=O)c1c(CN2CCN(CCO)CC2)n(C)c2cc(Br)c(OC)cc12	–	–	–	7.7
Cc1ccc(S(=O)(=O)N2[C@@H](c3ccccc3F)C(C(=O)O)=CC[C@H]2c2ccc(C(C)C)cc2)cc1	100	–	–	–
CC1CC(=O)Nc2ccccc2N1C(=O)CSc1ccc2ccccc2n1 (stereo not given)	·	–	·	·
CCSc1nc2sc3c(c2c(=O)n1-c1ccccc1C)CCN(C)C3	–	–	–	–
O=C(CSCc1c(Cl)cccc1Cl)NN=C1CCCC1	–	-29	–	–
CN(C)c1ccc(/C=C2\C(=N)N3N=C(CC(=O)N4CCCCC4)SC3=NC2=O)cc1	–	-5.5	–	–
O=C(OCc1nnc(-c2ccccc2)o1)c1ccc([N+](=O)[O-])o1	–	–	–	–
C/C(=N\OCC(=O)Nc1ccc(F)c(F)c1F)c1cc2ccccc2o1	–	–	–	–
CCN(CC)CCCCCOc1ccccc1OC	25	–	–	–
COc1ccc(-c2csc(NC(=O)c3ccccc3NS(=O)(=O)c3ccc(F)c(F)c3)n2)cc1	100	–	-8.4	–
CC1=NNC(=O)/C1=C\c1cn(-c2ccccc2)nc1-c1ccc(F)cc1	·	-6.2	·	·
Cc1ccc(OCC(=O)NNC(=S)NC(=O)c2ccc(Br)o2)c(C)c1	25	–	–	–
O=C(N/N=C/c1cn(Cc2ccccc2)c2ccccc12)c1cc(O)cc(O)c1	–	–	–	–
CCOC(=O)C(NC(=O)c1ccccc1Cl)(Nc1ccc(C)c(C)c1)C(F)(F)F (stereo not given)	–	–	–	–
O=C1CC(C(=O)N2CCOCC2)C2(CCCCC2)O1 (stereo not given)	–	–	–	–
Oc1cc2c(cc1CN1CCN(c3ncccn3)CC1)OCO2	–	–	–	–
CCCc1ccc(Oc2cn[nH]c2-c2ccc(O)c(C)c2O)cc1	100	–	–	–
CC(C)c1ccc(S(=O)(=O)c2n[nH]n3c2nc(=O)c2ccccc23)cc1	–	–	–	–
CCc1c(C)sc(NC(=S)N2CC(C)OC(C)C2)c1C(=O)OC (stereo not given)	–	–	–	–
O=C(OCc1ccccc1)/C(=C/c1ccccc1Cl)NC(=O)c1ccco1	–	–	–	–
Cc1nc([N+](=O)[O-])c(Br)n1CC(=O)c1ccc(F)cc1	·	–	·	·
Nc1nc(CSCc2ccccc2)nc(N2CCOCC2)n1	–	-15	–	–
CC12CCC(C)(c3nc4ccccc4nc31)C2(C)C	–	–	–	–
SMILES	ANO1 block	ANO1 activ	CHT block	CHT PAM
Cc1c(/C=N/NC(=O)C(NC(=O)c2ccc3c(c2)OCO3)C(C)C)c2ccccc2n1C (stereo not given)	–	-5.74	–	–
NS(=O)(=O)c1ccc(NC(=S)NC(=O)C2CCCCC2)cc1	–	-4.7	–	–
CCOC(=O)c1c(C)n(C)c2ccc(O)c(CN3CCCCC3)c12	–	–	-13	–
Cc1cc(=O)[nH]c(SCC(=O)c2ccc(C(C)C)cc2)n1	–	–	–	–
Cc1ccc(NS(=O)(=O)c2cc([N+](=O)[O-])ccc2NNC(=S)Nc2cc(C)ccc2C)c(C)c1	100	–	–	–
COC(=O)C1(Cc2cc(-c3cccc(Br)c3)no2)CCN(C(=O)OC(C)(C)C)CC1	–	–	–	–
Cc1ccc2c(c1)C1CN(C)CCC1N2C(=O)c1ccccc1NS(=O)(=O)c1ccc(F)cc1 (stereo not given)	–	–	–	–
O=C(COC(=O)Cc1ccccc1F)NNC(=O)c1ccc([N+](=O)[O-])cc1	–	–	–	–
Cc1nnc(SCC2=C(C(=O)O)N3C(=O)[C@@H](NC(=O)Cn4cnnn4)[C@H]3SC2)s1	100!	–	–	–
C/C(CS(=O)(=O)c1ccc(Cl)c(Cl)c1)=N/NC(N)=S	–	-8.5	–	–
CC(=O)Nc1ccc(S(=O)(=O)Oc2ccc3c(c2)C(C)=CC(C)(C)N3)cc1	25	·	–	–
O=C(CSc1ccc(C(F)(F)F)cc1[N+](=O)[O-])Nc1ccc2ccccc2c1	–	–	–	–
COC(=O)c1cc(NS(=O)(=O)c2ccc(N3CCOCC3)c([N+](=O)[O-])c2)cc(C(=O)OC)c1	–	–	–	–
O=S(=O)(Nc1ncnc2sc3c(c12)CCC3)c1ccc(Cl)s1	25	–	–	–
CCC(Sc1nc2cc(OC)c(OC)cc2c(=O)n1CCc1ccc(S(N)(=O)=O)cc1)C(=O)NCCOC (stereo not given)	–	-4.71	–	–
Cc1ccc(S(=O)(=O)N2CCN(c3ncnc4scc(-c5ccc(F)cc5)c34)CC2)cc1	–	–	–	–
Nc1ccc2c(c1)C(=O)C(=O)c1ccccc1-2	25	–	–	–
Nc1cccc(Nc2nc(OC(C(F)(F)F)C(F)(F)F)nc(OC(C(F)(F)F)C(F)(F)F)n2)c1	100	–	–	–
Cc1nn(-c2ccccc2)c2nc(N)c(C#N)c(-c3ccc(C(C)(C)C)cc3)c12	–	–	–	–
COc1ccc(CNC(=O)N2CCN(c3ccccc3)CC2)cc1	–	–	–	–
Cc1ccc(C(=O)C2(C)C3c4cc(Br)ccc4OC(=O)C32C(=O)c2ccco2)cc1 (stereo not given)	–	–	–	–
CCC1(C)Cc2c(C#N)c(N)n(-c3ccccc3)c(=S)c2CO1 (stereo not given)	–	–	–	–
CC1CCCC(NC(=O)c2nn(C)c3c2CS(=O)(=O)c2ccccc2-3)C1C (stereo not given)	–	–	–	–
COC(=O)c1ccc(CSc2nc(-c3ccco3)cc(C(F)(F)F)n2)o1	–	-5.1	–	–
COc1ccc(CC(=O)Nc2ccccc2Oc2ccccc2)cc1	–	·	-6.2	–
SMILES	ANO1 block	ANO1 activ	CHT block	CHT PAM
CCCc1cc(NC(=O)CCl)n(-c2ccccc2)n1	–	–	–	–
CN(C)c1ccc(C(=O)c2ccc(N(C)C)c3ccccc23)cc1	–	–	–	10
CSc1nc(O)c(N=Nc2ccc(F)cc2F)c(=O)[nH]1	–	–	–	–
COCC(=O)NNC(=O)c1ccc(OC)cc1	–	–	–	–
Cc1nnc2c(-c3ccccc3)nc3ccccc3n12	–	-16	–	–
CC(=O)Nc1ccc2ccccc2c1[N+](=O)[O-]	·	–	·	·
CCN(CC(=O)Nc1ccc(NC(C)=O)cc1)C(=O)C1CCCC1	·	–	·	·
Cc1[nH]n(C(N)=S)c(=O)c1N=Nc1cccc([N+](=O)[O-])c1C	25	–	–	–
Clc1ccc(CN2CCN(c3ncnc4scc(-c5cccs5)c34)CC2)cc1	25	–	–	–
O=[N+]([O-])c1cc(C(F)(F)F)cc([N+](=O)[O-])c1NCCNC(=S)Nc1ccc(Cl)c(Cl)c1	100	–	–	–
